The supplement of paper PMC8728848
About 410 targets per protein were measured; listed, in parts, are those with the strongest signals and a random draw of the rest.

Key:
Assay in all cases: glycan array binding signal (z-score within array); higher = stronger binding
Details in all cases: glycan notation: IUPAC condensed, linker removed
[1] = target: Fuc(a1-2)Gal(b1-3)GalNAc(a1-3)[Fuc(a1-2)]Gal(b1-4)GlcNAc
In short: (§1)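 The binding signal is a Z-score computed within each array. Data were drawn from 3228 arrays in the Consortium for Functional Glycomics database, restricted to those with a known protein sequence. Scores were averaged over arrays of the same protein sequence at different concentrations or buffers, and over linkers, and negative values can be taken as non-binding.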

[2] = target: Fuc(a1-2)Gal(b1-3)GalNAc(b1-3)Gal(a1-4)Gal(b1-4)Glc
In short: as §1

[3] = target: Fuc(a1-2)Gal(b1-3)GlcNAc(b1-3)[Neu5Ac(a2-6)Gal(b1-4)GlcNAc(b1-6)]Gal(b1-4)Glc
In short: as §1

[4] = target: Fuc(a1-2)Gal(b1-4)GlcNAc(b1-3)Gal(b1-4)GlcNAc(b1-2)Man(a1-3)[Fuc(a1-2)Gal(b1-4)GlcNAc(b1-3)Gal(b1-4)GlcNAc(b1-2)Man(a1-6)]Man(b1-4)GlcNAc(b1-4)GlcNAc
In short: as §1

[5] = target: Fuc(a1-2)Gal(b1-4)GlcNAc(b1-6)GalNAc
In short: as §1

[6] = target: Fuc(a1-2)[Gal(a1-3)]Gal(b1-4)GlcNAc(b1-3)GalNAc
In short: as §1

[7] = target: Fuc(a1-2)[Gal(a1-3)]Gal(b1-4)GlcNAc(b1-3)[Fuc(a1-2)[Gal(a1-3)]Gal(b1-4)GlcNAc(b1-6)]GalNAc
In short: as §1

[8] = target: Fuc(a1-2)[GalNAc(a1-3)]Gal(b1-3)GlcNAc(b1-2)Man(a1-3)[Fuc(a1-2)[GalNAc(a1-3)]Gal(b1-3)GlcNAc(b1-2)Man(a1-6)]Man(b1-4)GlcNAc(b1-4)[Fuc(a1-6)]GlcNAc
In short: as §1

[9] = target: Fuc(a1-2)[GalNAc(a1-3)]Gal(b1-4)GlcNAc(b1-3)GalNAc
In short: as §1

[10] = target: Fuc(a1-2)[GalNAc(a1-3)]Gal(b1-4)[Fuc(a1-3)]GlcNAc
In short: as §1

[11] = target: Fuc(a1-3)[Gal(b1-4)]GlcNAc(b1-2)Man(a1-3)[Fuc(a1-3)[Gal(b1-4)]GlcNAc(b1-2)Man(a1-6)]Man(b1-4)GlcNAc(b1-4)[Fuc(a1-6)]GlcNAc
In short: as §1

[12] = target: Fuc(a1-3)[Gal(b1-4)]GlcNAc(b1-6)[Gal(b1-3)GlcNAc(b1-3)]Gal(b1-4)Glc
In short: as §1

[13] = target: Fuc(a1-3)[GalNAc(b1-4)]GlcNAc6S
In short: as §1

[14] = target: Gal(b1-3)[Fuc(a1-4)]GlcNAc(b1-2)Man
In short: as §1

[15] = target: Gal(b1-3)[Neu5Ac(a2-6)]GalNAc
In short: as §1

[16] = target: Gal(b1-3)[Neu5Ac(b2-6)]GalNAc
In short: as §1

[17] = target: Gal(b1-4)GlcNAc(b1-2)Man(a1-3)[GlcNAc(b1-4)][Gal(b1-4)GlcNAc(b1-2)Man(a1-6)]Man(b1-4)GlcNAc(b1-4)GlcNAc
In short: as §1

[18] = target: Gal(b1-4)GlcNAc(b1-2)[Gal(b1-4)GlcNAc(b1-6)]Man(a1-6)[Gal(b1-4)GlcNAc(b1-2)Man(a1-3)]Man(b1-4)GlcNAc(b1-4)[Fuc(a1-6)]GlcNAc
In short: as §1

[19] = target: Gal(b1-4)GlcNAc(b1-3)Gal(b1-4)GlcNAc(b1-2)[Gal(b1-4)GlcNAc(b1-3)Gal(b1-4)GlcNAc(b1-6)]Man(a1-6)[Gal(b1-4)GlcNAc(b1-3)Gal(b1-4)GlcNAc(b1-2)Man(a1-3)]Man(b1-4)GlcNAc(b1-4)GlcNAc
In short: as §1

[20] = target: Gal(b1-4)GlcNAc(b1-3)Gal(b1-4)GlcNAc(b1-3)Gal(b1-4)GlcNAc(b1-3)Gal(b1-4)GlcNAc(b1-3)Gal(b1-4)GlcNAc(b1-3)Gal(b1-4)GlcNAc(b1-2)Man(a1-3)[Gal(b1-4)GlcNAc(b1-3)Gal(b1-4)GlcNAc(b1-3)Gal(b1-4)GlcNAc(b1-3)Gal(b1-4)GlcNAc(b1-3)Gal(b1-4)GlcNAc(b1-3)Gal(b1-4)GlcNAc(b1-2)Man(a1-6)]Man(b1-4)GlcNAc(b1-4)GlcNAc
In short: as §1

[21] = target: Gal(b1-4)GlcNAc(b1-3)Gal(b1-4)GlcNAc(b1-3)[Gal(b1-4)GlcNAc(b1-3)Gal(b1-4)GlcNAc(b1-6)]GalNAc
In short: as §1

[22] = target: Gal(b1-4)GlcNAc(b1-3)Gal(b1-4)[Fuc(a1-3)]GlcNAc(b1-3)Gal(b1-4)[Fuc(a1-3)]GlcNAc
In short: as §1

[23] = target: Gal(b1-4)GlcNAc(b1-3)[GlcNAc(b1-6)]Gal(b1-4)GlcNAc
In short: as §1

Gal3S(b1-3)GalNAc = target: Gal3S(b1-3)GalNAc
In short: as §1

[24] = target: Gal3S(b1-4)[Fuc(a1-3)]GlcNAc
In short: as §1

GalNAc(b1-6)GalNAc = target: GalNAc(b1-6)GalNAc
In short: as §1

[25] = target: GlcNAc(a1-4)Gal(b1-4)GalNAc
In short: as §1

[26] = target: GlcNAc(a1-4)Gal(b1-4)GlcNAc(b1-3)Gal(b1-4)GlcNAc
In short: as §1

[27] = target: GlcNAc(a1-4)Gal(b1-4)GlcNAc(b1-3)Gal(b1-4)GlcNAc(b1-3)Gal(b1-4)GlcNAc
In short: as §1

[28] = target: GlcNAc(a1-4)Gal(b1-4)GlcNAc(b1-3)Gal(b1-4)[Fuc(a1-3)]GlcNAc(b1-3)Gal(b1-4)[Fuc(a1-3)]GlcNAc
In short: as §1

[29] = target: GlcNAc(b1-2)[GlcNAc(b1-6)]Man(a1-6)[GlcNAc(b1-2)Man(a1-3)]Man(b1-4)GlcNAc(b1-4)GlcNAc
In short: as §1

[30] = target: GlcNAc(b1-3)Gal(b1-4)GlcNAc(b1-2)Man(a1-3)[GlcNAc(b1-3)Gal(b1-4)GlcNAc(b1-2)Man(a1-6)]Man(b1-4)GlcNAc(b1-4)[Fuc(a1-6)]GlcNAc
In short: as §1

[31] = target: GlcNAc(b1-3)Gal(b1-4)GlcNAc(b1-3)Gal(b1-4)GlcNAc(b1-2)Man(a1-3)[GlcNAc(b1-3)Gal(b1-4)GlcNAc(b1-3)Gal(b1-4)GlcNAc(b1-2)Man(a1-6)]Man(b1-4)GlcNAc(b1-4)[Fuc(a1-6)]GlcNAc
In short: as §1

[32] = target: GlcNAc(b1-3)Gal(b1-4)GlcNAc(b1-3)Gal(b1-4)GlcNAc(b1-3)Gal(b1-4)GlcNAc(b1-3)Gal(b1-4)GlcNAc(b1-2)Man(a1-3)[GlcNAc(b1-3)Gal(b1-4)GlcNAc(b1-3)Gal(b1-4)GlcNAc(b1-3)Gal(b1-4)GlcNAc(b1-3)Gal(b1-4)GlcNAc(b1-2)Man(a1-6)]Man(b1-4)GlcNAc(b1-4)[Fuc(a1-6)]GlcNAc
In short: as §1

[33] = target: GlcNAc(b1-3)Gal(b1-4)GlcNAc(b1-3)Gal(b1-4)GlcNAc(b1-3)GalNAc
In short: as §1

GlcNAc(b1-4)GlcNAc = target: GlcNAc(b1-4)GlcNAc
In short: as §1

[34] = target: Neu5Ac(a2-3)Gal(b1-3)GlcNAc(b1-2)Man
In short: as §1

[35] = target: Neu5Ac(a2-3)Gal(b1-3)GlcNAc(b1-6)GalNAc
In short: as §1

[36] = target: Neu5Ac(a2-3)Gal(b1-4)GlcNAc(b1-3)GalNAc
In short: as §1

[37] = target: Neu5Ac(a2-3)Gal(b1-4)GlcNAc(b1-6)GalNAc
In short: as §1

[38] = target: Neu5Ac(a2-3)Gal(b1-4)[Fuc(a1-3)]GlcNAc(b1-3)GalNAc
In short: as §1

Neu5Ac(a2-3)GalNAc = target: Neu5Ac(a2-3)GalNAc
In short: as §1

[39] = target: Neu5Ac(a2-6)Gal(b1-4)GlcNAc(b1-2)Man(a1-3)[Neu5Ac(a2-6)Gal(b1-4)GlcNAc(b1-2)Man(a1-6)]Man(b1-4)GlcNAc(b1-4)GlcNAc
In short: as §1

[40] = target: Neu5Ac(a2-6)Gal(b1-4)GlcNAc(b1-3)[Neu5Ac(a2-6)Gal(b1-4)GlcNAc(b1-6)]GalNAc
In short: as §1

[41] = target: Neu5Ac(a2-6)GalNAc(b1-4)GlcNAc6S
In short: as §1

[42] = target: Neu5Ac(a2-8)Neu5Ac(a2-8)Neu5Ac
In short: as §1

Neu5Ac(b2-6)GalNAc = target: Neu5Ac(b2-6)GalNAc
In short: as §1

[43] = target: Neu5Gc(a2-3)Gal(b1-4)GlcNAc
In short: as §1

B1: ClecSol-Fc (Cryptosporidium parvum) (protein)
chain: CPEGWISNGEKTRCFKLVTFDRPRTFSHGFKACNDLGGTEVETRRRNGSKETNEYPVTLASVYKLSDEEAIRRTLVEQGDIHKTANGCFVGLRKYAFFRYPPGWYWIDSGSPVSVRDSEINWTSSYNASWLLRFKFPFEKCGFFDIGGLGRRPCWLIDSELSCAVCGTVAYDSGGLNPNKYSELIKQTDEIISKEPKLDLPGYNNLNCTDAWENNLSVGLCQNVSNILDSAWSSYQSSLNFPSINFNWKEDSTNEGGDQVYHNSYLDLPRYKQKKTFYWDQDPGTIPALSDEMKLIGLSAQPTYHPLDRSSSGSFESDSTESGRANEERNDTLEEMIYKQSSDSIEDILVPVTKPIFSDYSSIGRNSGVEEVYSSNVSTISSKGVVFPNTTTSSDNDFTKNNPANSSKHTSTSTTTNTTTTTTRTTTTTTTTTTTTTTTTTTTTETTTTKKSTTATKNTTTT
In the case of B1, the “glycan array binding signal (z-score)” value [1] is reported as 0.031, the “glycan array binding signal (z-score)” value [2] is reported as -0.029 and the “glycan array binding signal (z-score)” value [3] is reported as -0.161. The “glycan array binding signal (z-score)” value [4] was -0.154, the “glycan array binding signal (z-score)” value [5] was 0.51 and the “glycan array binding signal (z-score)” value [6] was 0.003. The “glycan array binding signal (z-score)” value [7] was 0.705, the “glycan array binding signal (z-score)” value [8] was -0.242 and the “glycan array binding signal (z-score)” value [9] was -0.169. For the same binder, the “glycan array binding signal (z-score)” value [10] was -0.281, the “glycan array binding signal (z-score)” value [11] was 0.593 and the “glycan array binding signal (z-score)” value [12] was 0.068. For the same binder, the “glycan array binding signal (z-score)” value [13] was -0.242, the “glycan array binding signal (z-score)” value [14] was -0.208 and the “glycan array binding signal (z-score)” value [15] was -0.235. For the same binder, the “glycan array binding signal (z-score)” value [16] was -0.149, the “glycan array binding signal (z-score)” value [17] was -0.166 and the “glycan array binding signal (z-score)” value [18] was -0.266. The “glycan array binding signal (z-score)” value [19] was 0.543, the “glycan array binding signal (z-score)” value [20] was -0.15 and the “glycan array binding signal (z-score)” value [21] was -0.114. For the same binder, the “glycan array binding signal (z-score)” value [22] was -0.22, the “glycan array binding signal (z-score)” value [23] was -0.01 and the “glycan array binding signal (z-score)” value (Gal3S(b1-3)GalNAc) was -0.101. For the same binder, the “glycan array binding signal (z-score)” value [24] was 0.021, the “glycan array binding signal (z-score)” value (GalNAc(b1-6)GalNAc) was -0.238 and the “glycan array binding signal (z-score)” value [25] was 18.7. For the same binder, the “glycan array binding signal (z-score)” value [26] was 2.11, the “glycan array binding signal (z-score)” value [27] was 1.61 and the “glycan array binding signal (z-score)” value [28] was 0.617. For the same binder, the “glycan array binding signal (z-score)” value [29] was -0.117, the “glycan array binding signal (z-score)” value [30] was 0.693 and the “glycan array binding signal (z-score)” value [31] was -0.079. The “glycan array binding signal (z-score)” value [32] was 0.18, the “glycan array binding signal (z-score)” value [33] was 0.074 and the “glycan array binding signal (z-score)” value (GlcNAc(b1-4)GlcNAc) was 5.31. The “glycan array binding signal (z-score)” value [34] was -0.101, the “glycan array binding signal (z-score)” value [35] was -0.123 and the “glycan array binding signal (z-score)” value [36] was -0.229. For the same binder, the “glycan array binding signal (z-score)” value [37] was -0.11, the “glycan array binding signal (z-score)” value [38] was -0.101 and the “glycan array binding signal (z-score)” value (Neu5Ac(a2-3)GalNAc) was 0.005. For the same binder, the “glycan array binding signal (z-score)” value [39] was -0.172, the “glycan array binding signal (z-score)” value [40] was -0.216 and the “glycan array binding signal (z-score)” value [41] was -0.03. For the same binder, the “glycan array binding signal (z-score)” value [42] was 0.518, the “glycan array binding signal (z-score)” value (Neu5Ac(b2-6)GalNAc) was -0.003 and the “glycan array binding signal (z-score)” value [43] was -0.119.
